Test [1] can be described thus: A High-Content qHTS Against Drug Library for the Identification of Small Molecules that Inhibit DYT1 Early Onset Primary Dystonia-Associated Cell Pathology (AID 1645839; calls by dose curve; further: series mostly up to about 46 µM). In a few lines: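 Induced EGFP-delE TorsinA cells are imaged after 48 h of compound treatment. Punctate fusion-protein distribution gives the %pathology value, while nuclei counts flag toxicity. Wild-type EGFP-hTOR1A cells define the normal pattern.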
In general terms: qHTS replaces the single test concentration by a dilution series.

A short description of test [2]: Primary qHTS for inhibitors of nuclear receptor binding SET domain protein 2 (NSD2) in an isogenic RCH-ACV NSD2 p.E1099K mutant (9B) (AID 1645876). Further: nearly all actives have a fitted effect of over 70% in size.
Test [3] deals with Cytochrome P450 2D6 (Homo sapiens) (UniProt P10635). The test can be described thus: Cytochrome P450 family 2 subfamily D member 6 (CYP2D6) small molecule antagonists: luciferase biochemical (cell-free) qHTS assay (AID 1645840; active means well fitted curve in the direction sought with a large enough effect in the repeat runs; an effect the other way counts as inactive or inconclusive; further: nearly all actives have a fitted effect of over 55% in size; further: potency means the concentration at half of the fitted maximal effect). In a few lines:
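P450-Glo CYP2D6 system: proluciferin substrate converted by enzyme to luciferin, read by luminescence proportional to activity. Enzyme-substrate mix with compound 10 min at room temperature, then NADPH regeneration 1 h before detection reagent.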

Test [4] has as its target Cytochrome P450 2C9 (Homo sapiens) (UniProt P11712). The test can be described thus: Cytochrome P450 family 2 subfamily C member 9 (CYP2C9) small molecule antagonists: luciferase biochemical (cell-free) qHTS assay (AID 1645842; active means well fitted curve in the direction sought with a large enough effect in the repeat runs; an effect the other way counts as inactive or inconclusive; further: series mostly up to about 57 µM; on the % scale 0 is the no-effect control and ±100 the full control effect; nearly all actives have a fitted effect of over 55% in size). In a few lines:
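P450-Glo CYP2C9 system: proluciferin substrate with enzyme in mix containing 0.4% BSA, 10 min at room temperature, then NADPH regeneration solution added and incubated 1 h at 37C. Detection reagent stopped reaction; luminescence read after 20 min as RLU.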

Results filed as inconclusive are left out. Values without a mark were called inactive. Calls of active or inactive are those of the source. Unless noted, the call rests on the fitted dose curve; in most records, active means well fitted curve in the direction sought with a large enough effect; inconclusive means small, poorly fitted or top-dose-only effect, or another doubt; inactive means no such curve, though single readings can be large; an effect the other way counts as inactive or inconclusive.

Cytochrome P450 2D6 (Homo sapiens), sequence (P10635 whole entry, looked up): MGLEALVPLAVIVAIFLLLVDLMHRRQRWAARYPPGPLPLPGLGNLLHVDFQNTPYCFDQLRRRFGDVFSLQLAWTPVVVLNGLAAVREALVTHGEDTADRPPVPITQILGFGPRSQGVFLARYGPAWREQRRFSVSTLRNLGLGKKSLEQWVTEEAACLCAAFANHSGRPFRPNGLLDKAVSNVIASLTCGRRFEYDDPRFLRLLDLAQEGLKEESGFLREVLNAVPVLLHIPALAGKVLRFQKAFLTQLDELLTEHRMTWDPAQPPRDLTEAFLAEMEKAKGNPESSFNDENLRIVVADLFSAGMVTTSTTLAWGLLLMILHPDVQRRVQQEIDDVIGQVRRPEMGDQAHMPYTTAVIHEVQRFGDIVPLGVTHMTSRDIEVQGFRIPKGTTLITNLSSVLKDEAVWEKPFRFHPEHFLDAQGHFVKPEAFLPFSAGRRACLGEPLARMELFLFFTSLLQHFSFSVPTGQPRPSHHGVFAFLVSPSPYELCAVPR
Cytochrome P450 2C9 (Homo sapiens), sequence (P11712 whole entry, looked up): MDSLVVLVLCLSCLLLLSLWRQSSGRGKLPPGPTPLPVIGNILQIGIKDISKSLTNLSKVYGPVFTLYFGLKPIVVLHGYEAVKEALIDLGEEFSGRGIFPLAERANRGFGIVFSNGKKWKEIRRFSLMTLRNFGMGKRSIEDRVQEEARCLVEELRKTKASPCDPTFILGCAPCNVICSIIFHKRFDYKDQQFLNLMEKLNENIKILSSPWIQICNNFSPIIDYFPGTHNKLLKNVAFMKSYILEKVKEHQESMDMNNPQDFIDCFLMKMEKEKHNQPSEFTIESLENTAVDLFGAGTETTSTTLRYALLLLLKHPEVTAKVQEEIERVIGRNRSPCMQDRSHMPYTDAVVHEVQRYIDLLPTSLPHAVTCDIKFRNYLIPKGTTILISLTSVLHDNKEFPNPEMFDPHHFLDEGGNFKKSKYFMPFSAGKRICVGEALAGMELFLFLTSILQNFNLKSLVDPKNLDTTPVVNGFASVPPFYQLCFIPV

In the case of `O=C(O)/C=C/c1ccc(Cn2ccnc2)cc1`, the Potency result in test [1] and in test [2] was “inactive” in each case.
As for `CCC(C)(CN(C)C)OC(=O)c1ccccc1` (stereo not drawn), the Potency entry in test [1] and in test [2] was “inactive” in each case.
On to `c1ccc2[nH]ccc2c1`, for which the Potency entry in test [1], in test [3] and in test [2] was “inactive” each time.
`O=C(/C=C/c1ccccc1)OCc1ccccc1`: the Potency result in test [1], in test [3] and in test [2] was “inactive” in each case.
As to `CCOc1cc(NC(C)=O)ccc1C(=O)OC`, the Potency result in test [1], in test [3] and in test [2] was “inactive” throughout.
`CCc1nnc(NS(=O)(=O)c2ccc(N)cc2)s1`: the Potency entry in test [1], in test [3] and in test [2] was “inactive” throughout.
In the case of `O=S1(=O)OC(c2ccc(O)cc2)(c2ccc(O)cc2)c2ccccc21`, the Potency result in test [1] and in test [2] was “inactive” in each case.
Take `NC(=O)N[C@@H](CCC(=O)O)C(=O)O`: the Potency entry in test [1], in test [3] and in test [2] was “inactive” throughout.
For `NS(=O)(=O)c1ccc(C(=O)O)cc1`, the Potency result in test [1] and in test [2] was “inactive” throughout.
Turning to `NC(N)=NCCN1CCCCCCC1`, the % pathology change, negative = correction in test [1] is -4.73% [at 0.369 µM]. The outcome in test [2] is “inactive [at 0.588 µM]”.
With `CC(=O)N(CC(O)CO)c1c(I)c(C(=O)NCC(O)CO)c(I)c(C(=O)NCC(O)CO)c1I` (stereo not drawn), the Potency entry in test [1], in test [3] and in test [2] was “inactive” throughout.
Take `COc1ccccc1OCC(O)CO` (stereo not drawn): the Potency result in test [1] and in test [2] was “inactive” each time.
For `COc1ccc(Cc2cnc(N)nc2N)cc1OC`, the Potency entry in test [1], in test [3] and in test [2] was “inactive” each time.
For `COc1cc(C(=O)NCCCCCC(=O)O)cc(OC)c1OC`, the Potency entry in test [1], in test [4] and in test [2] was “inactive” throughout.
With `CC(O)CCCCn1c(=O)c2c(ncn2C)n(C)c1=O` (stereo not drawn), the Potency result in test [1], in test [4] and in test [2] was “inactive” each time.
Consider `COc1ccc(O)cc1`, for which the Potency entry in test [3] and in test [4] was “inactive” each time.
In the case of `CCCCCCCCCCC(CO)CCCCCCCC` (stereo not drawn), the Potency entry in test [1] and in test [2] was “inactive” in each case.
Take `Cc1ccccc1N=Nc1ccc(N=Nc2c(O)ccc3ccccc23)c(C)c1`: the Potency result in test [1], in test [4] and in test [2] was “inactive” in each case.
Consider `CCN[C@H]1CN(CCCOC)S(=O)(=O)c2sc(S(N)(=O)=O)cc21`, for which the Potency result in test [1], in test [4] and in test [2] was “inactive” in each case.
Turning to `Cc1c(NC(C)C)c(=O)n(-c2ccccc2)n1C`, the Potency result in test [1], in test [4] and in test [2] was “inactive” in each case.
As for `O=C(OOC(=O)c1ccccc1)c1ccccc1`, the Potency entry in test [1], in test [4] and in test [2] was “inactive” throughout.
Take `CC(CN(C)C)C(C)(O)Cc1ccc(Cl)cc1` (stereo not drawn): the Potency entry in test [1] and in test [2] was “inactive” each time. Moreover, in test [3], the Potency was 12.3 µM (active).
In the case of `Cc1ccc(C(C)C)c(O)c1`, the Potency entry in test [1], in test [4] and in test [2] was “inactive” throughout.
With `C1CCN2C[C@@H]3C[C@@H](CN4CCCC[C@@H]34)[C@H]2C1`, the Potency entry in test [1] and in test [2] was “inactive” in each case.
For `CCOC(=O)OC(C)OC(=O)[C@@H]1N2C(=O)[C@@H](NC(=O)[C@H](N)c3ccccc3)[C@H]2SC1(C)C` (stereo partly drawn), the Potency result in test [1] and in test [2] was “inactive” each time.
Regarding `NS(=O)(=O)c1ccc(NC(=O)CCC(=O)O)cc1`, the Potency result in test [1] and in test [2] was “inactive” throughout.
For the molecule `OCC(O)CS` (stereo not drawn), the Potency entry in test [1], in test [4] and in test [2] was “inactive” in each case.
`CO[C@@]1(NC(=O)C(C(=O)O)c2ccc(O)cc2)C(=O)N2C(C(=O)O)=C(CSc3nnnn3C)CO[C@@H]21` (stereo partly drawn): the Potency entry in test [1], in test [4] and in test [2] was “inactive” in each case.
For `NS(=O)(=O)c1cc(C2(O)NC(=O)c3ccccc32)ccc1Cl` (stereo not drawn), the Potency entry in test [1], in test [4] and in test [2] was “inactive” throughout.
Take `CC(C)NC[C@@H](O)COc1ccc(CC(N)=O)cc1`: the Potency result in test [1] and in test [2] was “inactive” throughout.

These data come from PubChem BioAssay (NCATS).
